This is a sample that favours compounds with a hit; in the whole collection about 1.5% have one here.
CFTR F508del cor: CFTR F508del correction in bronchial cells; actives 0.36% (n = 350,000); activity (quench increase), % at 7.58 µM; CFBE cells, YFP halide quenching; stimulated with forskolin plus potentiator P3; % fluorescence drop versus neutral controls; AID 720511;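 active means mean added fluorescence quench of at least 8% versus neutral control, with both replicates also reaching 8%; inconclusive means only one of the mean or replicate conditions met; inactive means mean below 8% and not both replicates reaching 8%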;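 further: cells transiently co-express mutant CFTR-F508del with the halide-sensitive YFP; corrector assay measuring rescue of mutant channel to the surface after 24 h compound exposure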
RAD54 inh: RAD54 (human) branch migration inhibition | AID 602329 | Q92698 | inhibition, % at 10.4 µM | RAD54 Holliday junction branch migration, FAM/BHQ fluorescence | actives 0.14% (n = 360,000);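 active means mean normalized replicate activity at least 40 and at least half of replicates scoring 40 or more; inconclusive means only one of the two criteria met; inactive means mean below 40 and under half of replicates reaching 40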;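 further: 0% = median of neutral control wells and 100% = median of positive control wells; inhibitors cause a drop in the FAM fluorescence signal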
PvdQ acylase: P. aeruginosa PvdQ acylase inhibition; purified PvdQ acylase, fluorescence plate reader; inhibition, % at 10 µM; actives 0.063% (n = 340,000); in the data active means inhibition above about 30%, passing the limit was not always enough; inconclusive means no clear call, values can overlap the other calls;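 further: 0% = vehicle neutral wells and 100% = reference inhibitor wells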
Glyco luc inh: N-linked glycosylation inhibition; reporter increase, % at 12.5 µM; D54 ERlucT glycosylation luciferase reporter, 24 h; percent of 100 nM tunicamycin response; actives 0.23% (n = 360,000);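 active means mean luciferase reporter signal, scaled so untreated is 0 and the glycosylation-blocking control 100, at or above a set limit in every replicate; inconclusive means mean reaches the limit but not every replicate does; inactive means mean below the limit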;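 further: luciferase carries N-glycosylation sites so blocking glycosylation raises the light; 0% = median of neutral control wells and 100% = median of 100 nM tunicamycin wells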
RAD52 anneal inh: blocks human RAD52 DNA annealing; recombinant RAD52 DNA annealing, FRET fluorescence; actives 0.46% (n = 360,000); inhibition, % at 18.7 µM;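 active means every replicate showing at least 50% inhibition; inconclusive means mean inhibition at least 50% but not in every replicate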
Target sequence (P43351 whole entry, looked up): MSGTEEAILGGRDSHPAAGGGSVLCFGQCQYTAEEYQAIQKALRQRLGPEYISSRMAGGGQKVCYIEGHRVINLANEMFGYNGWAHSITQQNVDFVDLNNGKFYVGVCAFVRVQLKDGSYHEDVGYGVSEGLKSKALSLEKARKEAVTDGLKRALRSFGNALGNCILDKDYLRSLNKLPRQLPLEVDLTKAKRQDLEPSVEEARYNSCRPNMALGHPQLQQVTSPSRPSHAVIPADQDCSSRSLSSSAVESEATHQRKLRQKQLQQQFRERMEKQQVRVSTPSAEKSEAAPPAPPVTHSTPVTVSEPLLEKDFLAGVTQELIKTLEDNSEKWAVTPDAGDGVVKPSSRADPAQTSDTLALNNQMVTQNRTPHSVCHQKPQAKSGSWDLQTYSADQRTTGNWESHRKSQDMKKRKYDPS
dFosB act-1: enhances mouse delta FosB homodimer DNA binding | P13346 | purified delta FosB, TAMRA-CDK5 oligo fluorescence polarization; percent of positive-control signal above neutral wells | activation, % at 25 µM | actives 0.99% (n = 340,000);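 active means mean activation above about 17%, with every replicate also reaching it, limit read from the data, passing the limit was not always enough; inconclusive means only one of the two conditions met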
dFosB act-2: delta FosB (mouse) homodimer activation; activation, % at 24.9 µM; AID 588690; 2,400 tested, under 10 active; purified delta FosB, TAMRA-CDK5 oligo fluorescence polarization; normalised: neutral wells 0, positive control 100; shares compounds with dFosB act-1;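 active means highest replicate activation at or above 34% and every replicate reaching that threshold; inconclusive means meets only one of the two criteria; inactive means meets neither criterion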;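 further: higher polarization means more probe DNA bound by delta FosB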
* marks the source's active call; other numbers are inactive results; ? = inconclusive; / = not tested or not shown.

SMILES	CFTR F508del cor	RAD54 inh	PvdQ acylase	Glyco luc inh	RAD52 anneal inh	dFosB act-1	dFosB act-2
CCOC(=O)c1sc(NC(=O)CN2C(=O)c3cccc4cccc(c34)C2=O)nc1C	/	-8	0	0	/	47*	-6
C/C(N)=C(/C#N)C(=O)CSc1nc2ccccc2c(=O)n1Cc1ccc(F)cc1	2	-10	-15	-3	-12	-9	/
Cc1cc(C)c2sc(N(CCCN(C)C)C(=O)c3ccc(S(=O)(=O)N(C)Cc4ccccc4)cc3)nc2c1	0	-2	-12	-6	-35	3	/
CCN(CC)C(=O)c1cccc(-c2csc(C(O)c3ccco3)n2)c1 (stereo unspecified)	-2	-9	/	-4	6	/	/
CC(C)CN(C(=O)COC(=O)c1ccc(Br)cc1)c1c(N)n(Cc2ccccc2)c(=O)[nH]c1=O	4	/	-3	?	-20	51*	-1
CC(C)(C)NC(=O)CN(C(=O)Cn1nnc(-c2ccc(Cl)cc2)n1)C1CCN(Cc2ccccc2)CC1	/	5	-7	-5	/	26*	-1
O=C(Nc1nc2c(F)c(F)c(F)cc2s1)c1ccco1	0	6	-11	1	-6	30*	2
CC(C)/C(=N\NC(=O)Nc1ccccc1)c1ccccc1	/	-19	-13	2	/	-9	/
COC(=O)C1=C(COc2ccccc2)NC(=O)NC1c1ccc(Br)cc1 (stereo unspecified)	-3	-1	-9	-1	-40	35*	2
Cc1ccccc1NC(=O)CSc1nc2scc(C)c2c(=O)[nH]1	0	17	-7	6	-19	28*	3
NC(=O)CC(NC(=O)Cc1cccc2ccccc12)c1ccc(NCCc2ccc(F)cc2)c([N+](=O)[O-])c1 (stereo unspecified)	-2	8	-4	10	/	-2	/
CNC[C@@H]1OCCCC[C@H](C)Oc2ccc(NC(=O)Nc3c(C)noc3C)cc2C(=O)N([C@H](C)CO)C[C@@H]1C	3	/	/	/	/	/	/
C/C(=N\NC(=O)c1nnn(-c2nonc2N)c1CSc1ccc(C)cc1)c1ccco1	3	0	-3	-3	-12	18*	4
Cc1c(/C=N/n2cnnc2)c2ccccc2n1CCOc1ccc(Cl)cc1	/	2	0	-1	/	5	/
CCCCN(C(=O)c1cc(Cl)nc2ccccc12)c1c(N)n(Cc2ccccc2)c(=O)[nH]c1=O	2	-4	-18	-2	-11	27*	-1
Cc1nn(Cc2c(Cl)cccc2Cl)c(C)c1NC(=O)CCCn1nc([N+](=O)[O-])c(Cl)c1C	-2	-11	9	-2	-12	-6	/
CCn1nc(NC(=O)c2ccccn2)c2cc3cc(C)ccc3nc21	/	-4	6	2	/	21*	-4
O=C(Cn1nc(C(=O)O)c2ccccc2c1=O)Nc1cccc(S(=O)(=O)N2CCCCC2)c1	3	3	-1	2	-14	28*	8
Cc1cc(Br)cc(C)c1OCC(=O)NNC(=O)CCC(=O)NCc1ccccc1	-3	2	1	-2	-13	49*	3
CO[C@H]1CC[C@@H]2CCN(C)C(=O)[C@@H](C)N(C)C(=O)c3cc(C#N)ccc3OC[C@@H]1O2	/	0	/	/	2	/	/
Cc1ccc(-c2nc(NC(=O)CSc3nnnn3-c3ccccc3)ns2)cc1	/	0	-13	-2	/	38*	2
COCCCNC(=O)c1cc(Nc2ccc(OC)cc2OC)nc2ccccc12	-2	5	-3	4	-1	-4	/
O=C(Cn1nc(-c2ccccc2)ccc1=O)Nc1ccc(-n2cnnn2)cc1	-3	1	-6	-1	-13	58*	2
O=C(NC1=NCCS1)c1cccs1	/	1	-22	1	/	27*	2
COc1ccc(-c2csc(NC(=O)C3CCN(c4ncnc5sc(C)c(C)c45)CC3)n2)cc1OC	3	16	-2	-11	-2	26*	-2
SMILES	CFTR F508del cor	RAD54 inh	PvdQ acylase	Glyco luc inh	RAD52 anneal inh	dFosB act-1	dFosB act-2
O=C(NCc1ccccc1Cl)c1cccc(NC2=NC3CS(=O)(=O)CC3S2)c1 (stereo unspecified)	1	-3	-10	1	-4	-5	/
COc1ccc(-c2ccc3c(c2)[C@@H]2[C@@H](CCN2S(=O)(=O)c2ccccc2F)[C@H](CO)N3C)cc1	-2	4	/	/	-2	/	/
CCOc1ccc(CCNC(=O)COC(=O)COc2ccccc2C)cc1OCC	3	/	-13	-1	-10	-11	/
CCn1c(SCC(=O)NCc2ccccc2)nc2ccccc2c1=O	1	/	-6	-1	1	-5	/
CCCCc1ccc(NC(=O)CSc2nc3ncccc3[nH]2)cc1	-1	1	-4	-5	-3	20*	-1
COc1cccc(CN(C)C[C@H]2OCc3ccccc3-c3c(n(C)c4ccccc34)C(=O)N([C@H](C)CO)C[C@@H]2C)c1	-4	/	/	/	6	/	/
Cc1ccc2c(c1)C1NC(=S)NC(C)(O2)C1C(=O)Nc1ccc(Cl)cc1 (stereo unspecified)	/	-2	-20	2	/	40*	0
Cc1cccc(N2CCN(C(=S)Nc3ccc4nc(N5CCN(C)CC5)cc(C)c4c3)CC2)c1C	-15	3	-9	-20	49	-16	/
Cc1ccc(OCCn2c(C)c(/C=N/n3cnnc3)c3ccccc32)cc1	/	-4	-9	0	/	31*	5
COc1cccc(-c2cc(C(=O)Nc3cnn(Cc4ccccc4C)c3)no2)c1	/	3	1	-2	/	43*	1
Cc1cccc(NC(=O)CN2C(=O)N/C(=C/c3ccc(C)s3)C2=O)c1	/	/	1	-1	/	31*	0
COc1ccc(NC(=O)N[C@@H]2CC[C@H](CCNC(=O)CCN3CCCCC3)O[C@H]2CO)cc1	-2	/	/	/	/	/	/
Cc1ccc(NC(=O)C(=O)NCc2ccc(/C=C(/C#N)C(=O)NCc3cccnc3)o2)cc1	/	7	-9	4	/	-18	/
O=C1CC(C(=O)Nc2ccccc2)S/C(=N\N=C\c2ccco2)N1 (stereo unspecified)	/	-1	-5	0	/	28*	5
Cc1ccc(C(=O)OCC(=O)Nc2cccc(Cl)c2C)c(O)c1	1	1	-4	2	-5	20*	0

Screens deposited in PubChem BioAssay by Broad Institute.
